These results are taken from PubChem BioAssay AID651704 (Broad Institute, 2012).

The whole screen tested about 350,000 compounds, of which about 1,600 (0.46%) were called active. The entries come from a sample that favours actives as a whole. A number with no mark means an inactive call.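 How the source made its calls: active means every replicate reaching a set inhibition limit, whatever the replicate mean (cut at about 25% in these data); inconclusive means mean inhibition reaches that limit but some replicates miss it; inactive means the rest.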

Sequence of Protein AF-9 (Homo sapiens) (P42568 whole entry, looked up): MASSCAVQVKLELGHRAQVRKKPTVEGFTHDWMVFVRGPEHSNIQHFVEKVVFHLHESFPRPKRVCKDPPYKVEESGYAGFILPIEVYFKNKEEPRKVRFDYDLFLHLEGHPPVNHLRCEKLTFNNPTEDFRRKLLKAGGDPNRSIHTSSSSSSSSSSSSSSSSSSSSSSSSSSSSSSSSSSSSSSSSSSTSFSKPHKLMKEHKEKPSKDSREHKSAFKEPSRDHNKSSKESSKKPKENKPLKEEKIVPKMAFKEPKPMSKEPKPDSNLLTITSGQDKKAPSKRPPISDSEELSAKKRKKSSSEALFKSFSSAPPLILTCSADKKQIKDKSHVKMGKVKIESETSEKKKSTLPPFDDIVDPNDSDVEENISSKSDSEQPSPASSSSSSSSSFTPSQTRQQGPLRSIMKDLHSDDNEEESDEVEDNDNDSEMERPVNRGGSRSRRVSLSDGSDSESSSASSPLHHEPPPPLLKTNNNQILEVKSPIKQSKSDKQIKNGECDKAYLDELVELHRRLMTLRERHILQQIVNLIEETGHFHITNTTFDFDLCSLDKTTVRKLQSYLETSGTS

The assay addresses Protein AF-9 (Homo sapiens) (UniProt P42568). Kind of assay: MLL-AF4/AF9 protein interaction blockers – biochemical, AlphaScreen, biotin-AF4 peptide, FLAG-AF9, single point, primary screen (AID 651704).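 Further: 0% = plate neutral control median and 100% = total signal loss.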 Conditions: biotin-AF4 peptide binding to FLAG-AF9, at 10 µM, active compounds read high.
For `CCOc1cccc(=NC2CCCCC2)c2c(C)[nH]c(C)c12`, the inhibition was 31.5% (active).

As to `CCOC(=O)[C@]12Cc3cc(OC)ccc3[C@H]1N(C(C)C)C(=O)c1ccccc12`, the inhibition is -1.49%.

In the case of `CCn1cc(CN2CCCC(C(=O)c3cccc(C(F)(F)F)c3)C2)cn1` (stereo not given), the inhibition is 0.062%.

With `O=c1[nH]c2ccccc2n1C1CCN(C(c2ccccc2)c2nnnn2Cc2ccccc2)CC1` (stereo not given), the inhibition was 2.84%.

On to `CC(C)CN1Cc2cc(N3CCCCC3)ccc2-n2nncc2C1`, for which the inhibition is 6.47%.

`O=C(NC[C@@H]1CC[C@H]2NC[C@H]2O1)C1CCCC1`: the inhibition was -2.73%.

As to `O=C1NC(=O)N(CCc2ccc(F)cc2)C(=O)/C1=C/C=C/c1ccccc1`, the inhibition is 7.75%.

On to `O=C(O)[C@@H]1[C@@H](CO)[C@@H]2Cn3c(ccc(-c4ccccc4F)c3=O)[C@H]1N2C(=O)c1cccnc1`, for which the inhibition was 1.92%.

For `COC(=O)C1=C(c2ccc(OCc3ccccc3)cc2)C[C@@H]2CC[C@H]1N2C(=O)NCc1ccc(Cl)cc1`, the inhibition was -0.419%.

As to `CCC1(C)CC(CCNCc2ccc(N(C)C)cc2)(c2ccc(F)cc2)CCO1` (stereo not given), the inhibition is 28.4% (active).

Consider `O=C1NCN(c2ccccc2)C12CCN(C(c1cccs1)c1nnnn1C1CCCCC1)CC2` (stereo not given), for which the inhibition was 8.26%.

With `CSCCC(c1nnnn1C(C)(C)C)N1CCC(n2c(=O)[nH]c3ccccc32)CC1` (stereo not given), the inhibition is 14%.

For the compound `O=c1[nH]c2ccccc2n1C1CCN(C(c2ccnc3ccccc23)c2nnnn2Cc2ccccc2)CC1` (stereo not given), the inhibition was -0.349%.

Take `O=C(O)COc1ccccc1/C=C1\C(=O)NC(=O)N(CCC2=CCCCC2)C1=O`: the inhibition was 51.4% (active).

On to `C[C@@H]1CN([C@H](C)CO)C(=O)CCCn2cc(nn2)CO[C@@H]1CN(C)C(=O)Oc1cccc2ccccc12`, for which the inhibition is -0.246%.

Consider `Cc1cc2ccccn2c1C(C[N+](=O)[O-])c1c(F)cccc1Cl` (stereo not given), for which the inhibition was 25.5% (active).

`COc1ccc2c(c1)NP(=S)(c1ccccc1)N2` (stereo not given): the inhibition is -0.621%.

Regarding `O=C1NC(=O)N(Cc2ccco2)C(=O)/C1=C\c1cccn1CCOc1ccccc1`, the inhibition was -1.69%.

In the case of `COC(=O)[C@H]1[C@H](CO)[C@H]2Cn3c(ccc(-c4ccccc4F)c3=O)[C@@H]1N2C(=O)C1CCC1`, the inhibition was 1.06%.

For `Cc1ncoc1C(=O)NCC1=C(c2cccc3ccccc23)C[C@@H]2CC[C@H]1N2Cc1ccco1`, the inhibition was 3.14%.
